Tests used:
Assay in all cases: DAPPL (digital affinity profiling via proximity ligation, sequencing); 10 mM Tris-HCl pH 7.5, 50 mM NaCl, 1 mM DTT, 4% glycerol, room temperature, 30 min; GST-TFs on glutathione beads, 16-mer random dsDNA library, 0.1% formaldehyde crosslink after washing; high values mean tight binding
FLI1 = target: T1, FLI1 (Homo sapiens, UniProt Q01543 1-452); conditions: protein: recombinant; tags: N-terminal GST; dsDNA, one strand shown
T1 sequence: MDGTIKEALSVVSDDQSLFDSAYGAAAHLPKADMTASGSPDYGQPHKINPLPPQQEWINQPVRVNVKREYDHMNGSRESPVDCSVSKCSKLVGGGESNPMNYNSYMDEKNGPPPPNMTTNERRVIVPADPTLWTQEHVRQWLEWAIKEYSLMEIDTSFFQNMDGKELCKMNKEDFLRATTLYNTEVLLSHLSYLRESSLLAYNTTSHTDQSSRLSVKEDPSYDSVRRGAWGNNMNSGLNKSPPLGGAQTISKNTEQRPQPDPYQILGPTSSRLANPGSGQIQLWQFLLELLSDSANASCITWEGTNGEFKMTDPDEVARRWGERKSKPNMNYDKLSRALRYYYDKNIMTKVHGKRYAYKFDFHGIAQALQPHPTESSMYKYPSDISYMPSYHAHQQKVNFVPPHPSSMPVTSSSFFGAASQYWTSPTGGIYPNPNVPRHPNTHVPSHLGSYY
Method in brief: (§1)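 Yeast served to express human transcription factors as GST fusions, which were then captured on glutathione beads and labelled with DNA barcodes. Pooled with a tag-only sample, they were incubated with 200 nmole of a 16-mer random double-stranded DNA library for 30 min at room temperature in Tris/NaCl/DTT/glycerol buffer, washed, crosslinked with 0.1% formaldehyde, ligated by proximity, amplified by PCR and sequenced. Dividing each hexamer's read frequency for a factor by its frequency for the tag-only sample gives the binding signal.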

ELK1 = target: T2, ELK1 (Homo sapiens, UniProt P19419 1-428); conditions: protein: recombinant; tags: N-terminal GST; dsDNA, one strand shown
T2 sequence: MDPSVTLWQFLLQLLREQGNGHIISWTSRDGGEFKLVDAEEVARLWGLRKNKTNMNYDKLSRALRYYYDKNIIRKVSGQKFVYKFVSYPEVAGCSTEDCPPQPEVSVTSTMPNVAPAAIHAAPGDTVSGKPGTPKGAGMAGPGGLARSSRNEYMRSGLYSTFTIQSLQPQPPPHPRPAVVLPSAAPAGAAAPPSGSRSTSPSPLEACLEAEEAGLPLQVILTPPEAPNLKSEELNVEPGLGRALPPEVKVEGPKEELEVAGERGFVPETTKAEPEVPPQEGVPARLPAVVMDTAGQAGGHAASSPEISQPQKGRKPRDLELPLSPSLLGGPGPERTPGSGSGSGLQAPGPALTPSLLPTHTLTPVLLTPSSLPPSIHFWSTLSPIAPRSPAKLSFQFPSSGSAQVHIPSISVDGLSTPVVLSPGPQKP
Method in brief: as §1

GABPA = target: T3, GABPA (Homo sapiens, UniProt Q06546 1-454); conditions: protein: recombinant; tags: N-terminal GST; dsDNA, one strand shown
T3 sequence: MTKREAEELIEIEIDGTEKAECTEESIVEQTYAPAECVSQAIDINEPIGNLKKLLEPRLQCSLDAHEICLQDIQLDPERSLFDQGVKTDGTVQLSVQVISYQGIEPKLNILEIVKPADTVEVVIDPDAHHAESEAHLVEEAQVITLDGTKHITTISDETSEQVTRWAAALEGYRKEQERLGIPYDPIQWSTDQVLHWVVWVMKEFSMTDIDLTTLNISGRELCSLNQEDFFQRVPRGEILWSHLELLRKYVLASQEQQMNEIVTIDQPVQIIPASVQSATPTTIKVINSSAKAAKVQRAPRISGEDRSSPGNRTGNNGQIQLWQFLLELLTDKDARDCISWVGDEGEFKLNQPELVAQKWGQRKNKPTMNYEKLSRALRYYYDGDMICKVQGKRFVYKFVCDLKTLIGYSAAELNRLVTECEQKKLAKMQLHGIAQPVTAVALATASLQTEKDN
Method in brief: as §1

ELF1 = ELF1 (Homo sapiens, UniProt P32519 1-619); conditions: protein: recombinant; tags: N-terminal GST; dsDNA, one strand shown
Sequence of ELF1 (P32519 whole entry): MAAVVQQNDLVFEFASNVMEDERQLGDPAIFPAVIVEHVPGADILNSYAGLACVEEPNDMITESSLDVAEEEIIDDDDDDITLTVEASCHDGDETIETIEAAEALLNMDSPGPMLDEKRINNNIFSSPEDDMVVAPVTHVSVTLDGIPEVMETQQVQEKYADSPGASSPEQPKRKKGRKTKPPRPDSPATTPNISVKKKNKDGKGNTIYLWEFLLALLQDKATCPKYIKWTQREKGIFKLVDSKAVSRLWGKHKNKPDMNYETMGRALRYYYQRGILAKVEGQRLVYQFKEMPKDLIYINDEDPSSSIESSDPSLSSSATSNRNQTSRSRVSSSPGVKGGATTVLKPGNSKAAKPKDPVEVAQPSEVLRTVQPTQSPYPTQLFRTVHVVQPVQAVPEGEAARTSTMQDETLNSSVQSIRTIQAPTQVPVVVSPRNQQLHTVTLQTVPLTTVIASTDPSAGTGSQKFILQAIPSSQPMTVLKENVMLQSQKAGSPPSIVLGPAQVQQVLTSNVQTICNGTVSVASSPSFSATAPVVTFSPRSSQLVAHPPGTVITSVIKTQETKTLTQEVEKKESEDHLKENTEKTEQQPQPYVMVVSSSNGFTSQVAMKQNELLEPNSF
Method in brief: as §1

EHF = target: T4, EHF (Homo sapiens, UniProt Q9NZC4 1-300); conditions: protein: recombinant; tags: N-terminal GST; dsDNA, one strand shown
T4 sequence: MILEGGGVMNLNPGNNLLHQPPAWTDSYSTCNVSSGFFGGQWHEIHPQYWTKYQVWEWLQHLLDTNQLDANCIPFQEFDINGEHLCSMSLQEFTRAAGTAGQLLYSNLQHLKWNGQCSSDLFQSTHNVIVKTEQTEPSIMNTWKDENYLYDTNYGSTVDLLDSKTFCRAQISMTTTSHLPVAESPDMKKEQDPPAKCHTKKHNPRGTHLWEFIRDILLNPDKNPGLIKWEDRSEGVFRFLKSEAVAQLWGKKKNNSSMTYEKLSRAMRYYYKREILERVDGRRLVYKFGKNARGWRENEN
Method in brief: as §1

SPI1 = SPI1 (Homo sapiens, UniProt P17947 1-270); conditions: protein: recombinant; tags: N-terminal GST; dsDNA, one strand shown
Method in brief: as §1

SPIB = SPIB (Homo sapiens, UniProt Q01892 1-262); conditions: protein: recombinant; tags: N-terminal GST; dsDNA, one strand shown
Sequence of SPIB (Q01892 whole entry): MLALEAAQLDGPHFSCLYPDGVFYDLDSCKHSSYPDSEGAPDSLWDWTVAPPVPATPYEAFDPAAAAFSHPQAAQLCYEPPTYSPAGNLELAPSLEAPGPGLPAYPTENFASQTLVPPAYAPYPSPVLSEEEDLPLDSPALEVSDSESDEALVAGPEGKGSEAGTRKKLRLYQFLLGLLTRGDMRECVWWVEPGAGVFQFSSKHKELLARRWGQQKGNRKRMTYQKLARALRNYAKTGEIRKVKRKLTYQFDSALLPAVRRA
Method in brief: as §1

ELK3 = target: T5, ELK3 (Homo sapiens, UniProt P41970 1-407); conditions: protein: recombinant; tags: N-terminal GST; dsDNA, one strand shown
T5 sequence: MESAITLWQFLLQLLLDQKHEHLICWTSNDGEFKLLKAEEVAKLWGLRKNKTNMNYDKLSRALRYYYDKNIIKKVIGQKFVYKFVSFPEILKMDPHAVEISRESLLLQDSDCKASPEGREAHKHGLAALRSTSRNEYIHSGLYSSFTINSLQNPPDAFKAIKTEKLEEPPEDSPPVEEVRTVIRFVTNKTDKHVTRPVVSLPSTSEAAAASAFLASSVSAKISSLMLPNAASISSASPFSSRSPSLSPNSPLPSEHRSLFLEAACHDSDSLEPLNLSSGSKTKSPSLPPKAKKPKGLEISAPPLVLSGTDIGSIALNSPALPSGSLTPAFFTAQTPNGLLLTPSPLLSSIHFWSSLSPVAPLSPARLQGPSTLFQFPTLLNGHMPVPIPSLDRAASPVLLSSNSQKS
Method in brief: as §1

FEV = target: T6, FEV (Homo sapiens, UniProt Q99581 1-238); conditions: protein: recombinant; tags: N-terminal GST; dsDNA, one strand shown
T6 sequence: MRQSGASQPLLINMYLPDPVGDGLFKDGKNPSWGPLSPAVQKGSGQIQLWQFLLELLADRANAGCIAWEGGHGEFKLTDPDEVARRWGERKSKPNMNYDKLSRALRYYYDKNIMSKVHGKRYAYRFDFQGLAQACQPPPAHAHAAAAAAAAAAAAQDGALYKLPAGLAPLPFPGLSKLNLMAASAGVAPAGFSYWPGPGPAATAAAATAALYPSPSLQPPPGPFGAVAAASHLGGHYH
Method in brief: as §1

ETV5 = ETV5 (Homo sapiens, UniProt P41161 1-510); conditions: protein: recombinant; tags: N-terminal GST; dsDNA, one strand shown
Sequence of ETV5 (P41161 whole entry): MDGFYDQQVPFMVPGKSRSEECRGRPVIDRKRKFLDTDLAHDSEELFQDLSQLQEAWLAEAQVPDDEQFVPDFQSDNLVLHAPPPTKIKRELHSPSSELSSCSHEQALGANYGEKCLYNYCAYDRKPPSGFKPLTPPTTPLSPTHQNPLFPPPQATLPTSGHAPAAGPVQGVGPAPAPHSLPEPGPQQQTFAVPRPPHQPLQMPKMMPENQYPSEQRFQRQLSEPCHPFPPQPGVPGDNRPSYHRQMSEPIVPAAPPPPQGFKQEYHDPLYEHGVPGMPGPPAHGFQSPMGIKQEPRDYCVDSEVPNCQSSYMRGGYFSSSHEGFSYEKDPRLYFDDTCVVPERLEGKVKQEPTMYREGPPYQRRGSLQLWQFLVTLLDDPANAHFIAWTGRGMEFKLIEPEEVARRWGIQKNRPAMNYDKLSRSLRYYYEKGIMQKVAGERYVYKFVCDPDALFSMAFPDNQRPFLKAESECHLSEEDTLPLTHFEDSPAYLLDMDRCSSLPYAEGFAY
Method in brief: as §1

HSF1 = HSF1 (Homo sapiens, UniProt Q00613 1-529); conditions: protein: recombinant; tags: N-terminal GST; chain copies: 3; dsDNA, one strand shown
Sequence of HSF1 (Q00613 whole entry): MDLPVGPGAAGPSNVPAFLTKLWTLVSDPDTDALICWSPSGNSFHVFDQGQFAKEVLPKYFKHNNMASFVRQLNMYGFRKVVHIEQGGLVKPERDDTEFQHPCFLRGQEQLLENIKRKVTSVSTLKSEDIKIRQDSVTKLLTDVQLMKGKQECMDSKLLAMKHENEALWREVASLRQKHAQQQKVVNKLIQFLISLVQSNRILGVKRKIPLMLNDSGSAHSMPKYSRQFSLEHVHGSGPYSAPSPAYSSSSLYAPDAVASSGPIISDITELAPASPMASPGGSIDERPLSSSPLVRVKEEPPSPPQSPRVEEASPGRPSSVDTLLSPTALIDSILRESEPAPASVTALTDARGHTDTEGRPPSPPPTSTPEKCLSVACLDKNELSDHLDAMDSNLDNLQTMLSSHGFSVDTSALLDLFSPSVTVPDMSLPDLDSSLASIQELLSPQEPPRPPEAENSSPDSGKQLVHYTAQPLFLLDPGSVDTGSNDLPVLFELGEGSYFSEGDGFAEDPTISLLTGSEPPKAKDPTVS
Method in brief: as §1

SPIC = target: T7, SPIC (Homo sapiens, UniProt Q8N5J4 1-248); conditions: protein: recombinant; tags: N-terminal GST; dsDNA, one strand shown
T7 sequence: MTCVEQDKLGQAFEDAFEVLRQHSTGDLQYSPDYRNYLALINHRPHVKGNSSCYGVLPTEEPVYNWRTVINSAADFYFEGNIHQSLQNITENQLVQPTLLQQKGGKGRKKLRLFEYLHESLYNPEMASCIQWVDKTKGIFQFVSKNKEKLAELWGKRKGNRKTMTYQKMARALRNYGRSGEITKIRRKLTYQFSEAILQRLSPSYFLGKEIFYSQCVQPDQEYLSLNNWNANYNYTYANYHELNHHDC
Method in brief: as §1

ELF4 = ELF4 (Homo sapiens, UniProt Q99607 1-663); conditions: protein: recombinant; tags: N-terminal GST; dsDNA, one strand shown
Sequence of ELF4 (Q99607 whole entry): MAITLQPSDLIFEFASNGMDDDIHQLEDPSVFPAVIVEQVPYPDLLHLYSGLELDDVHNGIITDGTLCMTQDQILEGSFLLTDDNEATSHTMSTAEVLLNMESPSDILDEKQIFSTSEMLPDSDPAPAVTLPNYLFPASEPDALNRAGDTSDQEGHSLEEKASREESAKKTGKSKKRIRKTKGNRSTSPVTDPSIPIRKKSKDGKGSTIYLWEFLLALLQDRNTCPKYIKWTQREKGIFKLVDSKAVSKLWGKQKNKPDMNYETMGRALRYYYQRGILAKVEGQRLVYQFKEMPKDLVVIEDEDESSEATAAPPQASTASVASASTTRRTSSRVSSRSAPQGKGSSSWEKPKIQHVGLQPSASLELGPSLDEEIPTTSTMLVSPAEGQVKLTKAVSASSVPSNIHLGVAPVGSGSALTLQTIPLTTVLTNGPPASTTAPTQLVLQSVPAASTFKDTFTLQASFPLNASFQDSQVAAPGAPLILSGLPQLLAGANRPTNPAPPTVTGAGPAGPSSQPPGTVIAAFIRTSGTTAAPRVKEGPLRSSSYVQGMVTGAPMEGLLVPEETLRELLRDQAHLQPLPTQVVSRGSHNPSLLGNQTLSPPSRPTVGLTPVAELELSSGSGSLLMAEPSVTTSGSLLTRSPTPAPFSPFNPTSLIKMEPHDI
Method in brief: as §1

ELK4 = target: T8, ELK4 (Homo sapiens, UniProt P28324-2 1-405); conditions: protein: recombinant; tags: N-terminal GST; dsDNA, one strand shown
T8 sequence: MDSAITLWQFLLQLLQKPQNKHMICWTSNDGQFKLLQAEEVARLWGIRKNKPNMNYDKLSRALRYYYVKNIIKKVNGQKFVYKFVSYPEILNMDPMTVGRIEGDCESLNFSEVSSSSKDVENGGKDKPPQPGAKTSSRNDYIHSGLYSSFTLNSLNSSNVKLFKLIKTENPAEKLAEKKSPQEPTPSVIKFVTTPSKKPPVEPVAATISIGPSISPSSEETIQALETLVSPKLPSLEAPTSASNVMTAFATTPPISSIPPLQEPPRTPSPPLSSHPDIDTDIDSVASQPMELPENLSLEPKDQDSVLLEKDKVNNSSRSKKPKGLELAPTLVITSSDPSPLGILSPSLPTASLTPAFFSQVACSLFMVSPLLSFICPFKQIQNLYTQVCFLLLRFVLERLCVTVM
Method in brief: as §1

ELF3 = target: T9, ELF3 (Homo sapiens, UniProt P78545 1-371); conditions: protein: recombinant; tags: N-terminal GST; dsDNA, one strand shown
T9 sequence: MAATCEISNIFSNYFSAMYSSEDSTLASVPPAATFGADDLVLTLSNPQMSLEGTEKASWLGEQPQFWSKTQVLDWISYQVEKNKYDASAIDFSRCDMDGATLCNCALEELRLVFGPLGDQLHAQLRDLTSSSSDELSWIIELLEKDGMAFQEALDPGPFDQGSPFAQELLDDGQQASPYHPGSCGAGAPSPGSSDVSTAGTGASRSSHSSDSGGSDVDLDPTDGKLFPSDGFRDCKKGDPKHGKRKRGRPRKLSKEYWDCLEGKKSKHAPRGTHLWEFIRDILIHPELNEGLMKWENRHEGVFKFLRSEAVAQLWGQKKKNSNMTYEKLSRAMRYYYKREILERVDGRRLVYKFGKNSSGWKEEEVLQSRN
Method in brief: as §1

CRX = CRX (Homo sapiens, UniProt O43186 1-299); conditions: protein: recombinant; tags: N-terminal GST; dsDNA, one strand shown
Sequence of CRX (O43186 whole entry): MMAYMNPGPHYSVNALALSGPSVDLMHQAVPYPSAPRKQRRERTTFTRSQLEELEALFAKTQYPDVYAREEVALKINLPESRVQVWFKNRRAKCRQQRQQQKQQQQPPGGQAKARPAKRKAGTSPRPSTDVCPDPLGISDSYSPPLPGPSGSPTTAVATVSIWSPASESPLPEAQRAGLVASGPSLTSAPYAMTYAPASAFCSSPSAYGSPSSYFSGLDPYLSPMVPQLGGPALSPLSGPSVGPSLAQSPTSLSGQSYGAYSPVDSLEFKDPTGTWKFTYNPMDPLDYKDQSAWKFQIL
Method in brief: as §1

ETV1 = ETV1 (Homo sapiens, UniProt P50549 1-477); conditions: protein: recombinant; tags: N-terminal GST; dsDNA, one strand shown
Sequence of ETV1 (P50549 whole entry): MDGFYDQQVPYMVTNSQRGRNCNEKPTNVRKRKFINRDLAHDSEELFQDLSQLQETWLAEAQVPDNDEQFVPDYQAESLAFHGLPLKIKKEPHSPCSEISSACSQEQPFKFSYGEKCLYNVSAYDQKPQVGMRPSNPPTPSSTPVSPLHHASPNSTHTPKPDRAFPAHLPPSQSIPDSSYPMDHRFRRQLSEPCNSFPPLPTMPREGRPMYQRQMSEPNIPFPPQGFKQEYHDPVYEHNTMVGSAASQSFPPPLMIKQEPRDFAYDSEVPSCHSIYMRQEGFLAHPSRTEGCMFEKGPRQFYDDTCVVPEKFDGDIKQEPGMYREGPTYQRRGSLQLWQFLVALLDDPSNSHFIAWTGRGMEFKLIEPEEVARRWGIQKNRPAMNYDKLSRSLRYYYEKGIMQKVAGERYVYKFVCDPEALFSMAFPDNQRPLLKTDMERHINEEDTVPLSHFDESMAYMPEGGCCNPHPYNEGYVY
Method in brief: as §1

ETV2 = target: T10, ETV2 (Homo sapiens, UniProt O00321 1-342); conditions: protein: recombinant; tags: N-terminal GST; dsDNA, one strand shown
T10 sequence: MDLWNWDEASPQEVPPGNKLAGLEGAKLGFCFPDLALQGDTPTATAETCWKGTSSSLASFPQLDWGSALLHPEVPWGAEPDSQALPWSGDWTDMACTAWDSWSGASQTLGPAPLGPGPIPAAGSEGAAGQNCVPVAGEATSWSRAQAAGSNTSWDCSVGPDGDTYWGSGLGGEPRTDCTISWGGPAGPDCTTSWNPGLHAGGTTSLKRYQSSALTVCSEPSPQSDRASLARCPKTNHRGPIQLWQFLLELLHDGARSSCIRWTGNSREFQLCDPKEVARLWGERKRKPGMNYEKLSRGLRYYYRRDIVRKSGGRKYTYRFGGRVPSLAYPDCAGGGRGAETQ
Method in brief: as §1

TAAAGC was tested, and the binding signal (FLI1) was 1.03 fold enrichment (6-mer frequency, TF over GST control), the binding signal (ELK1) was 1.12 fold enrichment (6-mer frequency, TF over GST control) and the binding signal (GABPA) was 1.11 fold enrichment (6-mer frequency, TF over GST control). For the same sequence, the binding signal (ELF1) was 1.05 fold enrichment (6-mer frequency, TF over GST control), the binding signal (EHF) was 1.02 fold enrichment (6-mer frequency, TF over GST control) and the binding signal (SPI1) was 1.05 fold enrichment (6-mer frequency, TF over GST control). For the same sequence, the binding signal (SPIB) was 1.06 fold enrichment (6-mer frequency, TF over GST control), the binding signal (ELK3) was 1.09 fold enrichment (6-mer frequency, TF over GST control) and the binding signal (FEV) was 1.04 fold enrichment (6-mer frequency, TF over GST control). The binding signal (ETV5) was 1.09 fold enrichment (6-mer frequency, TF over GST control), the binding signal (HSF1) was 1.33 fold enrichment (6-mer frequency, TF over GST control) and the binding signal (SPIC) was 1.1 fold enrichment (6-mer frequency, TF over GST control). For the same sequence, the binding signal (ELF4) was 1.05 fold enrichment (6-mer frequency, TF over GST control), the binding signal (ELK4) was 1.1 fold enrichment (6-mer frequency, TF over GST control) and the binding signal (ELF3) was 1.06 fold enrichment (6-mer frequency, TF over GST control). The binding signal (CRX) was 1.87 fold enrichment (6-mer frequency, TF over GST control) and the binding signal (ETV1) was 1.08 fold enrichment (6-mer frequency, TF over GST control).

In the case of ATGCTG, the binding signal (FLI1) is reported as 1.09 fold enrichment (6-mer frequency, TF over GST control), the binding signal (GABPA) is reported as 1.07 fold enrichment (6-mer frequency, TF over GST control) and the binding signal (ELF1) is reported as 1.13 fold enrichment (6-mer frequency, TF over GST control). The binding signal (EHF) was 1.22 fold enrichment (6-mer frequency, TF over GST control), the binding signal (SPI1) was 1.07 fold enrichment (6-mer frequency, TF over GST control) and the binding signal (SPIB) was 1.05 fold enrichment (6-mer frequency, TF over GST control). The binding signal (FEV) was 1.06 fold enrichment (6-mer frequency, TF over GST control), the binding signal (ETV5) was 1.13 fold enrichment (6-mer frequency, TF over GST control) and the binding signal (HSF1) was 1.02 fold enrichment (6-mer frequency, TF over GST control). For the same sequence, the binding signal (SPIC) was 1.14 fold enrichment (6-mer frequency, TF over GST control), the binding signal (ELF4) was 1.06 fold enrichment (6-mer frequency, TF over GST control) and the binding signal (ELK4) was 1.26 fold enrichment (6-mer frequency, TF over GST control). The binding signal (ETV2) was 1.19 fold enrichment (6-mer frequency, TF over GST control), the binding signal (ELF3) was 1.26 fold enrichment (6-mer frequency, TF over GST control) and the binding signal (ETV1) was 1.06 fold enrichment (6-mer frequency, TF over GST control).
